Screens as filed in PubChem BioAssay.
In the library only some 4.6% were active in any assay of this set; here they are far more common.
TRHR ag – activates the human TRH receptor; P34981; 0.18% of 360,000 active; TRHR cells, calcium flux fluo-8, FDSS agonist mode; activation, % at 2 µM; note: 0% is about no effect
Target sequence (P34981 whole entry, looked up): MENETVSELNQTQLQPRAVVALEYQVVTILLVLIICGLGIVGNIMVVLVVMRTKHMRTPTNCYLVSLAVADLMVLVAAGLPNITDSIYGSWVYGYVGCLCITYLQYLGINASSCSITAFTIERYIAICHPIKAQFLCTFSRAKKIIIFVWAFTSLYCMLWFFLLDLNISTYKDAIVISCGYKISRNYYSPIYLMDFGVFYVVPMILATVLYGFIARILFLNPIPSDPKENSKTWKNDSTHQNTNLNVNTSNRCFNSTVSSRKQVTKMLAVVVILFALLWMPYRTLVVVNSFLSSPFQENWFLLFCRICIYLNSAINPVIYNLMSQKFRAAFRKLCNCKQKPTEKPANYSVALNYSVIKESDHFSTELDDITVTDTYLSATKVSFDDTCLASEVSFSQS
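Steps: seed TRHR cells overnight; add fluo-8 no-wash Ca dye, RT 30 min–1.5 h; record 10 s baseline; pin-transfer compounds; monitor fluorescence 1 cycle/s for the agonist window. Calcium increases flag candidate agonists.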
D1 potentiator – enhances dopamine response at the human D1 receptor; potentiation, % at 10 µM; 0.036% of 360,000 active; AID 504651; HEK293 TREx D1 cells, calcium flux, dopamine EC20 potentiation; P21728; in the data active = potentiation above about 30%; note: 0% is about no effect
D1 antag – blocks dopamine activation of the human D1 receptor; P21728; HEK293 TREx D1 cells, calcium flux, dopamine EC80; hits give low values; activity change, negative = inhibition, % at 10 µM; 3.2% of 360,000 active; in the data active = activity change below about -30%; note: % is set by controls: 0 for no effect and ±100 for the full control effect
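Tetracycline-induced HEK293 Trex D1 cells, force-coupled to calcium, dye-loaded; compounds added and read 180 s, then EC80 dopamine added and calcium flux tracked kinetically another 180 s.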
TRHR enhancer – allosteric enhancers of human TRH receptor; 0.66% of 360,000 active; enhancement, % at 2 µM; TRHR cells, fluo-8 calcium fluorescence, EC20 TRH enhancement; P34981; in the data active = enhancement above about 30%; note: 0% is about no effect
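TRHR-expressing cells loaded with fluo-8 calcium dye were read kinetically (ex 480/em 530) during compound addition, then stimulated with an EC20 of TRH (10 nM final). Enhancement of the Gq-mediated intracellular calcium response was scored.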
D1 agonist – human D1 receptor agonism | HEK293 T-REx D1 cells, calcium flux, agonist mode | activation, % at 2 µM | 1% of 360,000 active; note: 0% is about no effect
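Tetracycline-induced HEK293 TREx D1 cells, force-coupled to calcium signalling, were dye-loaded with a no-wash calcium kit. Compound was pin-added after a 10 s baseline. Fluorescence was read kinetically at 1 cycle/s for 180 s, with calcium rises flagged as agonism.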
* marks the source's active call; other numbers are inactive results; x = no result given. Cut-off read from the data, not from the text of the source, unless noted: active = activation above about 30%; inactive = the rest.

SMILES	TRHR ag	D1 potentiator	D1 antag	TRHR enhancer	D1 agonist
Nc1c(C(=O)Nc2ccc(Cl)cc2F)sc2nc(-c3cccs3)ccc12	3	0	-38*	0	16
COc1cn(CC(=O)Nc2ccc(F)cc2)c(CN2CCCCC2)cc1=O	0	-2	7	15	1
O=C(Nc1ccc(F)cc1)c1ccc2c(=O)n3c(nc2c1)CCCCC3	0	-11	-6	-14	4
CCOC(=O)C1=C(C)Nc2ccccc2N=C1NC(=O)Cc1ccc(Br)cc1	0	1	4	-2	-1
O=C(Nc1nc(-c2ccccc2)cs1)c1cccs1	-1	-10	-21	3	5
CC(=O)Nc1ccc(NC(=O)C2CCCN2S(=O)(=O)c2cccc3nsnc23)cc1 (centres undefined)	0	-1	5	10	-1
CSc1c(C#N)c(N)nc2sc(C(=O)c3ccccc3)c(N)c12	9	0	-11	3	37*
CC(=O)Nc1ccc(NC(=O)c2ccc([N+](=O)[O-])cc2Cl)cc1	1	5	15	-3	4
CCCCCNC(=O)c1cc2c(=O)n3ccccc3nc2n1C	0	-1	4	-5	0
Cc1cc2c(s1)c1cnn(Cc3ccccc3F)c(=O)c1n2C(C)C	1	6	14	9	8
CCN(CC)C(=O)C(C(=O)c1cccc([N+](=O)[O-])c1)n1cc(Cl)ccc1=O (centres undefined)	0	-2	-37*	-5	1
Cc1cc(C)c2c(N)c(C(=O)Nc3cccc(C)c3C)sc2n1	0	0	-31*	-8	1
CCOc1cc(CNCCc2ccc(S(N)(=O)=O)cc2)ccc1OCc1ccccc1	4	-8	-45*	11	35*
COc1ccc(-c2noc(-c3nnn(-c4cc(C)ccc4C)c3N)n2)cc1	1	-5	-5	-5	11
CCOc1ccc(NC(=O)c2cc3cc(C)ccc3n2C)cc1	1	2	-56*	-1	-1
CCOC(=O)c1[nH]c2ccc(OCC)cc2c1NC(=O)CN1CCCC(C)C1 (centres undefined)	0	-6	-36*	5	3
COC(=O)CC(=O)Cc1nc(N)nc(Nc2ccc(C)c(C)c2)n1	-2	-9	-50*	-6	1
O=C(NNC(=S)NCc1ccc(Cl)cc1)c1cccnc1	0	-1	-35*	-4	3
CC(=O)Nc1nonc1-c1nnc(SCc2ccc(F)cc2)n1C	-1	0	2	3	-1
CCCN1C2CCCC1CC(NC(=O)c1cc(OC)cc(OC)c1)C2 (centres undefined)	1	-9	-34*	0	-3
CN(CC1CCCN(CCc2ccccc2F)C1)C(=O)c1ccoc1 (centres undefined)	1	3	8	1	1
COc1cc(OC)c(NS(=O)(=O)c2c(C(=O)N3CCC(C)CC3)c(C)n(C)c2C)cc1Cl	0	2	-20	-7	0
COc1ccc(/C=C2\CCCc3c2nc2ccccc2c3C(=O)O)cc1OC	214*	-9	-35*	16	236*
Nc1c(C(=O)Nc2ccccc2Cl)c2ccccn2c1C(=O)c1ccccc1	1	-2	1	4	-2
O=C(NCCCN1CCN(c2ccccc2F)CC1)c1nnc(Cc2ccc(Cl)cc2Cl)o1	0	-4	-55*	-3	21
SMILES	TRHR ag	D1 potentiator	D1 antag	TRHR enhancer	D1 agonist
Cc1cccc(OCCCCn2c(CO)nc3ccccc32)c1	0	-5	-38*	5	1
Cc1cccc(OC(=O)c2cc(-c3ccc4c(c3)OCCO4)on2)c1	-2	2	-16	5	6
Cc1cccc(NC(=O)Cn2nc(C)c3nn(-c4ccc(Cl)cc4)c(C)c3c2=O)c1C	-1	-2	-11	-1	-1
CCn1c(=O)cc(SCC(=O)NCc2ccc(F)cc2Cl)c2ccccc21	0	-5	-5	2	1
CCOC(=O)N1CCN(C(=O)c2ccc(Cl)c(S(=O)(=O)N3CCCC3)c2)CC1	0	34*	-2	2	0
COc1ccc(-n2nc([N+](=O)[O-])c(=NCCc3cccc(C)c3)n2O)cc1	-2	3	-35*	4	4
CC(C)c1cccc(C(C)C)c1NC1=NS(=O)(=O)c2ccccc21	-1	4	-7	-8	-1
Cc1ccc(S(=O)(=O)Nc2nccs2)cc1[N+](=O)[O-]	1	4	-9	25	2
COc1cc2c(cc1O)C(Cc1ccc(O)cc1)[N+](C)([O-])CC2 (centres undefined)	0	-6	-38*	3	2
Cc1cc(=O)oc2cc(OC(=O)c3cncc(Br)c3)ccc12	0	-1	-45*	-2	4
Cc1ccc2c(c1)N(C(=O)C1CCN(S(=O)(=O)c3c(C)noc3/C=C/c3ccccc3F)CC1)CCO2	1	0	-39*	-6	10
Cc1cccc(NC(=O)Cn2cc(C(=O)C3CCCCC3)c3ccccc32)c1	-1	-7	-30*	2	14
CCOC(=O)Cc1ccc(NC(=O)Nc2cc3c(cc2N2CCCCC2)n(C)c(=O)n3C)cc1	1	0	7	3	5
CCCn1c2ccccc2c2cnn(CC(=O)NCCc3ccc(OCC)cc3)c(=O)c21	-1	7	6	-12	1
Cc1cccc2cc(C#N)c(SCC(=O)NCc3cccs3)nc12	1	-2	9	2	4
CCCCCCCCCCCCCCCC(=O)OC(CC(=O)O)C[N+](C)(C)C (centres undefined)	0	-7	-34*	-11	75*
O=[N+]([O-])c1ccc2[nH]ncc2c1	1	-9	-44*	4	4
CC(=O)c1ccc(NC(=O)c2ccc3c(=O)n4c(nc3c2)CCCCC4)cc1	0	-4	-45*	0	10
O=S(=O)(NCc1ccccc1Cl)c1ccc(-n2cnnn2)cc1	0	3	-8	9	2
Cc1ccc(NC(=O)CCc2nc(-c3ccccc3F)no2)c(C)c1	-1	3	-12	6	5
Cc1ccc(C)c(NC(=O)COC(=O)c2cccc(S(=O)(=O)N3CCCCC3)c2)c1	0	15	-11	-10	2
CCc1ccc(NC(=O)C(NS(=O)(=O)c2cccs2)C(C)C)cc1 (centres undefined)	-2	-1	6	5	-1
Cc1nn(C(=O)c2c(F)cccc2F)c(C)c1S(=O)(=O)N1CCCCCC1	0	-4	-63*	1	4
CCOC(=O)C(NC(=O)c1ccccc1)(OCc1ccc(F)cc1)C(F)(F)F (centres undefined)	0	-7	-12	-2	-1
COc1cccc(/C=C/C(=O)Nc2ccc3nc(N4CCN(C)CC4)cc(C)c3c2)c1OC	0	-1	-5	4	7
CCN(CC)C(=O)Oc1ccc2c(c1)O/C(=C\c1ccco1)C2=O	1	3	10	-9	1
